From PubChem BioAssay AID602342 (Broad Institute, 2012) come the findings set out here.

The whole screen tested about 340,000 compounds, of which about 1,000 (0.29%) were called active. The full list was thinned out, with actives kept by preference. A number with no mark means an inactive call.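 How the source made its calls: active means mean replicate activation score at least 90 and every replicate individually at or above 90; inconclusive means only one of the two criteria met; inactive means neither criterion met.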

This test in a line: compounds raising miR-122 luciferase sensor output – cell-based, single point, plate reader, miR-122 inhibitor project, primary screen (AID 602342).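 Further: higher luciferase means less miR-122 activity so hits act as miR-122 inhibitors.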 Conditions: Huh7 miR-122 Renilla luciferase sensor, 48 h, active compounds read high; at 12.5 µM unless noted.
`C[C@]12CCC3C(CC[C@H]4C[C@@H](O)CC[C@]34C)C1CC[C@@H]2O` (stereo not given in full): the activation (reporter increase) was -9.92%.
For `C[C@]12CC[C@H](O)C[C@H]1CC[C@@H]1C2CC[C@]2(C)[C@@H](C3=CC(=O)OC3)[C@@H](O)C[C@]12O` (stereo not given in full), the activation (reporter increase) was 339% (active).
Under `C[C@]12CCC3C(CC[C@H]4C[C@@H](O)CC[C@]34C)C1C[C@@H](O)[C@H]2O` (stereo not given in full) stands -6.69%; under `COc1ccc(-n2nnnc2C(c2cccc3ccccc23)N2CCC(n3c(=O)[nH]c4ccccc43)CC2)cc1` (stereo not given), -6.36%; under `COC(=O)[C@H]1[C@H](CO)[C@H]2Cn3c(ccc(-c4ccccc4F)c3=O)[C@@H]1N2C(=O)C1CCC1`, 3% [at 16.7 µM].
